Screening data (PubChem BioAssay)
F508del corr: CFTR F508del correction in bronchial cells | CFBE cells, YFP halide quenching; stimulated with forskolin plus potentiator P3; % fluorescence drop versus neutral controls | 0.36% of 350,000 active | activity (quench increase), % at 7.58 µM;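 active = mean added fluorescence quench of at least 8% versus neutral control, with both replicates also reaching 8%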;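 note: cells transiently co-express mutant CFTR-F508del with the halide-sensitive YFP; corrector assay measuring rescue of mutant channel to the surface after 24 h compound exposure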
ARNT-TACC3 inh: ARNT/TACC3 interaction disruption. AlphaScreen His-ARNT PAS-B/GST-TACC3 binding, luminescence; TACC3 fragment carries E629A point mutation. inhibition, % at 9.99 µM. 0.66% of 390,000 active;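 active = mean inhibition of replicates at least 50% and at least half of replicates each reaching 50%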
Statin myotox sup: suppressors of simvastatin-induced myotoxicity in C2C12 myotubes. ATP luminescence, 48 h; scaled: DMSO 0, geranylgeraniol control 100. rescue of ATP level, % at 7.49 µM. 0.78% of 330,000 active. AID 602340;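 active = mean ATP rescue above about 67%, or every replicate alone reaching that limit, limit read from the data, passing the limit was not always enough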;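 note: myotubes were challenged with 10 µM simvastatin during compound exposure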
PglD inh: PglD (C. jejuni) enzyme inhibition; purified PglD enzyme, DTNB colorimetric CoA detection; inhibition, % at 12.5 µM; 0.098% of 360,000 active; AID 602405; in the data active = inhibition above about 16%, passing the limit was not always enough
Large screens that a line does not name were inactive; ! = not confirmed by another sample. Most compounds without a hit are left out; they make up all but 1.4% or so of the library.

C[C@@H]1CN([C@H](C)CO)S(=O)(=O)c2ccc(C#Cc3ccccc3F)cc2O[C@H]1CN(C)C(=O)Cc1cccnc1	F508del corr 10
[N-]=[N+]=Nc1ccccc1C[C@@]1(C(=O)NCCN2CCOCC2)N=C(c2ccc(OCCCO)cc2)O[C@@H]1c1ccccc1N=[N+]=[N-]	none (no result: Statin myotox sup)
COC(=O)c1cc(COC(=O)c2ccc(OC)c(S(=O)(=O)N3CCCC3)c2)oc1C	Statin myotox sup 89.7 (no result: F508del corr)
COc1ccc(-c2ccc([C@H]3[C@H]4CN(C(=O)c5ccccn5)CC(=O)N4[C@H]3CO)cc2)cc1	none (no result: ARNT-TACC3 inh, Statin myotox sup, PglD inh)
CCC(C(=O)Nc1ccccc1)c1ccccc1 (configuration not stated)	none (no result: F508del corr, Statin myotox sup)
COc1ccc(NC(=O)N(C)C[C@H]2Oc3c(NC(=O)NC(C)C)cccc3C(=O)N([C@H](C)CO)C[C@@H]2C)cc1	Statin myotox sup 96
O=C(NCCN1CCCCC1)c1ccc(/C=N/O)nc1	none
CCN(CC)CCNc1nc2ccccc2n1C	none (no result: F508del corr)
C/C(=N\NC(=O)CNc1ccccc1Cl)C(C)(C)C	Statin myotox sup 72 (no result: F508del corr)
COc1ccc(NC2=C(NCCO)C(=O)c3ccccc3C2=O)cc1	ARNT-TACC3 inh 59.6 (no result: F508del corr, Statin myotox sup, PglD inh)
Cc1ccc2[nH]c(=O)c(C3C(C#N)=C(N)Oc4c3ccc3cccnc43)cc2c1 (configuration not stated)	ARNT-TACC3 inh 50 (no result: F508del corr, Statin myotox sup)
O=C(C[C@@H]1CC[C@H](NC(=O)c2ccccn2)[C@@H](CO)O1)NCc1cccc(F)c1	none
Cc1ccc(S(=O)(=O)Nc2ccc3c(c2)CC(=O)N([C@H](C)CO)C[C@@H](C)[C@@H](CN(C)Cc2ccc(C(F)(F)F)cc2)O3)cc1	Statin myotox sup 67.4 (no result: ARNT-TACC3 inh, PglD inh)
COc1ccccc1C1CC(=O)Nc2cc3c(cc21)OCCO3 (configuration not stated)	F508del corr 10.6
CN1CCN(C(=O)C[C@H]2C[C@H]3c4cc(NC(=O)c5ccc6c(c5)OCO6)ccc4O[C@H]3[C@@H](CO)O2)CC1	none
Cn1c(SCc2nc(-c3ccccc3)no2)nnc1-c1cccs1	none (no result: F508del corr)
COC(=O)[C@@H]1[C@@H](CO)[C@@H]2Cn3c(ccc(/C=C/c4ccccc4)c3=O)[C@@H]2N1C(=O)C1CCCC1	none (no result: F508del corr)
Cc1ccc(S(=O)(=O)N2CCCSCC2)cc1	Statin myotox sup 113.9 (no result: F508del corr)
CCCNC(=O)N1C[C@H](C)[C@H](OC)CN(C)C(=O)c2cc(NC(=O)C3CCC3)ccc2OC[C@@H]1C	none (no result: ARNT-TACC3 inh, PglD inh)
O=C(N[C@H]1CC[C@H](CCNS(=O)(=O)c2ccccc2)O[C@H]1CO)c1cnccn1	none
CCOC(=O)c1ccc(NC(=S)NCCCn2ccnc2)cc1	ARNT-TACC3 inh 35
CN1CCN(CCN2CCn3c2nc2ccccc23)CC1	Statin myotox sup 81 (no result: F508del corr)
O=C(Nn1c(C2CCC2)nc2ccccc2c1=O)C1CCC1	Statin myotox sup 85 (no result: F508del corr)
COc1ccc(CN2C(=O)C(C)Nc3ncnc(N4CCOCC4)c32)cc1 (configuration not stated)	none
C[C@@H]1CN([C@H](C)CO)C(=O)c2cc(C#C[C@@H](C)O)cnc2O[C@H]1CN(C)C(=O)c1ccccc1F	none
C[C@@H]1CN([C@@H](C)CO)C(=O)c2cccc(NC(=O)Nc3ccc(C(F)(F)F)cc3)c2O[C@@H]1CN(C)C(=O)Nc1ccc(C(F)(F)F)cc1	none
Oc1c(CN2CCc3ccccc3C2)cc(Cl)c2cccnc12	ARNT-TACC3 inh 58 (no result: F508del corr)
O=C(N[C@H]1CC[C@H](CCNS(=O)(=O)c2cccc(Cl)c2)O[C@@H]1CO)c1ccc(F)cc1	none
CCOc1cccc(C=NNc2ccc(S(=O)(=O)Nc3ccccc3C(=O)O)cc2[N+](=O)[O-])c1O	Statin myotox sup 109
O=C1C(C=NCc2ccccn2)=C(O)c2ccccc21	ARNT-TACC3 inh 66
CCCn1c(SCC(=O)c2ccc(OC)c(OC)c2)nc2c1c(=O)n(C)c(=O)n2C	Statin myotox sup 130 (no result: F508del corr, PglD inh)
COc1ccc(NC(=O)Nc2cccc3c2O[C@@H](CN(C)C(=O)Nc2cccc4ccccc24)[C@H](C)CN([C@H](C)CO)C3=O)cc1	Statin myotox sup 98
CN1/C(=C\C(=S)NC(=O)c2ccccc2Cl)C(C)(C)c2ccccc21	none (no result: F508del corr, Statin myotox sup)
COc1ccc(/C=N/Nc2nc3ccccc3o2)cc1O	ARNT-TACC3 inh 44.3 (no result: F508del corr)
CCc1ccccc1N(CC)C(=O)c1cn(C)c(=O)c2cc(OC)c(OC)cc12	Statin myotox sup 95 (no result: F508del corr)
O=S1(=O)c2ccc(Br)cc2N2CCC[C@H]2CN1Cc1ccccc1	F508del corr 9.5
COc1cc(-c2nnc(SCC#CCO)o2)cc(OC)c1OC	Statin myotox sup 114 (no result: F508del corr)
O=C(c1ccccc1CCc1ccccc1)N1CCOCC1	Statin myotox sup 114.0 (no result: F508del corr)
Cc1noc(C)c1NC(=O)N(C)C[C@@H]1OCCCC[C@H](C)Oc2ccc(NS(C)(=O)=O)cc2C(=O)N([C@@H](C)CO)C[C@@H]1C	none (no result: Statin myotox sup)
CC1(C)Cc2c(c(-c3ccco3)nc3sc4c(NCCCO)ncnc4c23)CO1	none (no result: ARNT-TACC3 inh)
COc1ccc(S(=O)(=O)Nc2ccc3c(c2)CC(=O)N([C@@H](C)CO)C[C@H](C)[C@H](CN(C)Cc2ccccc2)O3)cc1	none
COc1ccc(S(=O)(=O)Nc2ccc3c(c2)CC(=O)N([C@@H](C)CO)C[C@H](C)[C@@H](CN(C)Cc2ccc(Cl)c(Cl)c2)O3)cc1	Statin myotox sup 122
CSc1nsc(/C=C/Nc2ccc(Cl)cc2)c1C#N	Statin myotox sup 125 (no result: F508del corr)
CCCn1c(C2CCCN2c2nc(-c3cccc(Br)c3)cs2)nc2cc(Cl)c(Cl)cc21 (configuration not stated)	Statin myotox sup 117
N=c1oc2ccccc2cc1-c1nc2ccccc2c(=O)[nH]1	Statin myotox sup 92.5
Cc1ccc(-c2nnc(CSc3nnc(COc4cccc5ccccc45)n3-c3ccccc3)o2)cc1	Statin myotox sup 136 (no result: F508del corr, ARNT-TACC3 inh)
COc1cccc(-c2ccc(C3[C@@H]4CN(S(=O)(=O)c5cccc(OC)c5)C[C@H]3N4)cc2)c1 (some centres not stated)	F508del corr 21! (no result: ARNT-TACC3 inh, Statin myotox sup, PglD inh)
O=C(C[C@@H]1C[C@H]2c3cc(NC(=O)Nc4ccc(C(F)(F)F)cc4)ccc3O[C@H]2[C@@H](CO)O1)NCCc1ccccc1	none
CC(=O)N(C)C[C@@H]1Oc2cc(C3=CCCCC3)ccc2S(=O)(=O)N([C@@H](C)CO)C[C@@H]1C	none (no result: ARNT-TACC3 inh, PglD inh)
CCn1c(SCC(=O)N/N=C/c2cc(OC)c(O)c(OC)c2)nc2ccccc21	none (no result: F508del corr, Statin myotox sup)
C[C@H]1CN([C@@H](C)CO)C(=O)c2cc(NS(=O)(=O)c3cn(C)cn3)ccc2O[C@@H]1CN(C)CC1CC1	none (no result: ARNT-TACC3 inh)
O=C(C[C@@H]1C[C@@H]2c3cc(NC(=O)C4CCOCC4)ccc3O[C@@H]2[C@@H](CO)O1)NCc1cc(F)ccc1F	none
C[C@@H]1CN([C@H](C)CO)C(=O)c2cc(NC(=O)Cn3cnnn3)ccc2O[C@@H]1CN(C)S(=O)(=O)c1ccccc1	none (no result: ARNT-TACC3 inh, PglD inh)
CCC(CN(C)C)Oc1cc(NCc2ccccc2)c2ncn(C(C)C)c2c1 (configuration not stated)	ARNT-TACC3 inh 51 (no result: F508del corr)
CN1/C(=C/C(=S)NC(=O)C2(C)CC2(Cl)Cl)C(C)(C)c2ccccc21 (configuration not stated)	ARNT-TACC3 inh 48
CCOC(=O)C1=C(C)NC2=C(C(=O)CCC2)C1c1ccc(N(C)C)cc1 (configuration not stated)	ARNT-TACC3 inh active (no result: F508del corr, PglD inh)
O=C1NN(c2ccccc2)C(=O)/C1=C\c1ccccc1	ARNT-TACC3 inh 8.4
O=C(CCc1ccccc1)Nc1ccc(N2CCOCC2)cc1	none (no result: F508del corr)
COc1ccccc1CC1(C)C(=O)Nc2ccc(S(=O)(=O)NC3CCCCC3)cc21 (configuration not stated)	none (no result: ARNT-TACC3 inh)
